Assay results as given in the supplement of paper PMC6279402.
± gives the standard deviation of the averaged measurements.

Test system: A549
Assay: relative viability (normalised to negative control = 1, bortezomib = 0) (fraction); higher = less cytotoxic
Settings: inflammatory serum-free RHB-A with cytokines + LPS, 5 d + 24 h CellTiter-Blue
[1] = compound 30 nM, GSK126 pretreatment: 5 uM GSK126
[2] = compound 30 nM, GSK126 pretreatment: none (vehicle)
[3] = compound 300 nM, GSK126 pretreatment: 5 uM GSK126
[4] = compound 300 nM, GSK126 pretreatment: none (vehicle)

Compound	relative viability [1]	relative viability [2]	relative viability [3]	relative viability [4]
CCCCCOC(=O)Nc1nc(=O)n([C@@H]2O[C@H](C)[C@@H](O)[C@H]2O)cc1F [Capecitabine]	0.858 ± 0.12	0.867 ± 0.12	0.892 ± 0.14	0.965 ± 0.12
C/C=C1\NC(=O)[C@H]2CSSCC/C=C/[C@H](CC(=O)N[C@H](C(C)C)C(=O)N2)OC(=O)[C@H](C(C)C)NC1=O [Depsipeptide]	0.00208 ± 0.0052	0.00595 ± 0.0056	-0.0034 ± 0.0005	-0.00514 ± 0.00076
CCCCC(=O)OCC(=O)[C@]1(O)Cc2c(O)c3c(c(O)c2[C@@H](O[C@H]2C[C@H](NC(=O)C(F)(F)F)[C@H](O)[C@H](C)O2)C1)C(=O)c1c(OC)cccc1C3=O [Valrubicin]	0.989 ± 0.055	1.01 ± 0.042	0.899 ± 0.027	0.879 ± 0.041
Cn1cc(-c2ccc3nnc(C(F)(F)c4ccc5ncccc5c4)n3n2)cn1	0.954 ± 0.11	0.904 ± 0.029	1.001 ± 0.009	0.947 ± 0.026
O=C1C(c2c(O)[nH]c3ccccc23)=Nc2ccccc21 [Indirubin; INDIRUBIN]	0.788 ± 0.038	0.796 ± 0.041	0.762 ± 0.078	0.807 ± 0.045
COC(=O)Nc1ccc(-c2nc(N3CCOCC3)c3cnn(C4CCN(Cc5cccnc5)CC4)c3n2)cc1	0.851 ± 0.12	0.869 ± 0.13	0.847 ± 0.061	0.832 ± 0.097
COc1cc(Nc2ncc(F)c(Nc3ccc4c(n3)NC(=O)C(C)(C)O4)n2)cc(OC)c1OC [R406(free base); R406]	0.92 ± 0.13	0.896 ± 0.067	1.23 ± 0.096	1.22 ± 0.087
CCOc1cc2ncc(C#N)c(Nc3ccc(OCc4ccccn4)c(Cl)c3)c2cc1NC(=O)/C=C/CN(C)C [Neratinib]	0.713 ± 0.16	0.675 ± 0.14	0.196 ± 0.014	0.183 ± 0.014
CS(=O)(=O)N1CCN(Cc2cc3nc(-c4cccc5[nH]ncc45)nc(N4CCOCC4)c3s2)CC1	0.716 ± 0.093	0.719 ± 0.062	0.339 ± 0.066	0.411 ± 0.017
C=CC(=O)Nc1cccc(Sc2nc(Nc3ccc(N4CCN(C)CC4)cc3)ncc2Cl)c1	0.859 ± 0.1	0.815 ± 0.085	0.475 ± 0.1	0.477 ± 0.083
Nc1nc(Cl)nc2c1ncn2[C@H]1C[C@H](O)[C@@H](CO)O1 [Cladribine]	0.723 ± 0.12	0.729 ± 0.099	0.386 ± 0.1	0.305 ± 0.075
CC(C)C[C@H](NC(=O)[C@H](Cc1ccccc1)NC(=O)c1cnccn1)B(O)O [Bortezomib]	0.00425 ± 0.0011	0.015 ± 0.0062	0.00234 ± 0.0024	0.00262 ± 0.0014
NC(=O)Nc1cc(-c2cccc(F)c2)sc1C(=O)N[C@H]1CCCNC1	0.407 ± 0.061	0.389 ± 0.034	0.253 ± 0.082	0.194 ± 0.021
O=C(O)C(=O)O.[NH-][C@@H]1CCCC[C@H]1[NH-].[Pt+2] [Oxaliplatin]	0.792 ± 0.077	0.782 ± 0.1	0.79 ± 0.088	0.796 ± 0.037
CN(N=O)C(=O)N[C@@H]1[C@@H](O)[C@H](O)[C@@H](CO)O[C@@H]1O [Streptozocin]	0.985 ± 0.071	0.903 ± 0.13	1.01 ± 0.15	1.08 ± 0.088
CN(c1ncccc1CNc1nc(Nc2ccc3c(c2)CC(=O)N3)ncc1C(F)(F)F)S(C)(=O)=O	0.902 ± 0.22	0.907 ± 0.16	0.907 ± 0.12	0.891 ± 0.13
C[C@@H]1CCN(C(=O)CC#N)C[C@@H]1N(C)c1ncnc2[nH]ccc12	1.05 ± 0.18	0.99 ± 0.17	1.31 ± 0.067	1.28 ± 0.1
C[C@@H]1CN(CC(=O)Nc2ccc3c(c2)Cc2cccc(-c4cc(=O)cc(N5CCOCC5)o4)c2S3)C[C@H](C)O1	0.816 ± 0.029	0.857 ± 0.089	0.907 ± 0.043	0.943 ± 0.024
C=CC(=O)Nc1cc2c(Nc3ccc(F)c(Cl)c3)ncnc2cc1OCCCN1CCOCC1 [CI-1033(Canertinib)]	0.602 ± 0.014	0.595 ± 0.017	0.483 ± 0.028	0.502 ± 0.028
Cc1cnc(-c2cnc(NCCNc3ccc(C#N)cn3)nc2-c2ccc(Cl)cc2Cl)[nH]1	0.847 ± 0.064	0.834 ± 0.016	0.788 ± 0.059	0.732 ± 0.097
N#Cc1c(O)c2c(-c3ccc(-c4ccccc4O)cc3)csc2[nH]c1=O	0.86 ± 0.15	0.937 ± 0.13	0.938 ± 0.18	0.942 ± 0.11
O=C(O)C1(C(=O)O)CCC1.[NH2-].[NH2-].[Pt+2] [Carboplatin]	0.75 ± 0.042	0.748 ± 0.059	0.742 ± 0.048	0.812 ± 0.0056
COc1cc(N2CCC(N3CCN(C)CC3)CC2)ccc1Nc1ncc(Cl)c(Nc2ccccc2S(=O)(=O)C(C)C)n1	0.545 ± 0.012	0.605 ± 0.022	0.211 ± 0.019	0.259 ± 0.028
Nc1ncn([C@@H]2O[C@H](CO)[C@@H](O)[C@H]2O)c(=O)n1 [Azacitidine; 5-azacytidine]	0.841 ± 0.27	0.854 ± 0.13	0.903 ± 0.15	0.996 ± 0.13
Cc1cc(C(C)Nc2ccccc2)c2nc(N3CCOCC3)cc(=O)n2c1 (configuration not stated)	0.763 ± 0.083	0.782 ± 0.067	0.737 ± 0.093	0.8 ± 0.1
O=NN(CCCl)C(=O)NCCCl [Carmustine]	0.852 ± 0.1	0.858 ± 0.13	0.894 ± 0.046	0.955 ± 0.072
Nc1ncnc2c1c(-c1cccc(OCc3ccccc3)c1)cn2C1CC(CN2CCCC2)C1 (configuration not stated)	0.733 ± 0.037	0.748 ± 0.028	0.287 ± 0.021	0.333 ± 0.059
c1cncc(CN2CCC(n3ncc4c(N5CCOCC5)nc(-c5ccc6[nH]ccc6c5)nc43)CC2)c1	0.861 ± 0.099	0.896 ± 0.11	0.73 ± 0.14	0.761 ± 0.073
